# About 2,000 (36%) of roughly 5,500 compounds were called active. Another 18% or so got no clear call; they are omitted. This is one part of the list. A number with no mark means an inactive call. Cut-off read from the data, not from the text of the source: active = normalized growth mostly below about 0.91 (no sharp cut-off); inconclusive = no clear call, values can overlap the other calls; inactive = mostly above about 0.92.
# Assay: chemical genetic growth profiling, strain panel (AID 1159580);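 note: tested at 20 µM; growth read once vehicle control cultures reached saturation at 30 °C; 1 = growth at the plate median or of vehicle wells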
# Conditions: S. cerevisiae deletion strains, growth OD
# [1] = locus YHR030C, strain SLT2, stronger effect = lower value
# [2] = locus YHR079C, strain IRE1, stronger effect = lower value
# [3] = locus YJL095W, strain BCK1, stronger effect = lower value
# [4] = locus YJR066W, strain TOR1, stronger effect = lower value
# [5] = locus YLR113W, strain HOG1, stronger effect = lower value
# [6] = locus YNL183C, strain NPR1, stronger effect = lower value
# [7] = locus YOR231W, strain MKK1, stronger effect = lower value
# [8] = locus YPL256C, strain CLN2, stronger effect = lower value
smiles,measurement,setting,value
CC(C)=CCC/C(C)=C/CC/C(C)=C/CC/C(C)=C/CC/C(C)=C/CC/C(C)=C/CC/C(C)=C/CC/C(C)=C/CC/C(C)=C/CO,normalized growth,"locus YAL021C, strain ccr4, stronger effect = lower value",0.988
same,normalized growth,"locus YAL026C, strain drs2, stronger effect = lower value",1
same,normalized growth,"locus YAL030W, strain snc1, stronger effect = lower value",0.993
same,normalized growth,"locus YBL061C, strain skt5, stronger effect = lower value",0.988
same,normalized growth,"locus YBR009C, strain hhf1, stronger effect = lower value",0.995
same,normalized growth,"locus YBR023C, strain chs3, stronger effect = lower value",1
same,normalized growth,"locus YBR171W, strain sec66, stronger effect = lower value",1
same,normalized growth,"locus YBR231C, strain swc5, stronger effect = lower value",0.986
same,normalized growth,"locus YBR279W, strain paf1, stronger effect = lower value",0.966
same,normalized growth,"locus YCL011C, strain gbp2, stronger effect = lower value",0.985
same,normalized growth,"locus YCL016C, strain dcc1, stronger effect = lower value",0.99
same,normalized growth,"locus YCL061C, strain MRC1, stronger effect = lower value",0.994
same,normalized growth,"locus YCL069W, strain vba3, stronger effect = lower value",0.99
same,normalized growth,"locus YCR088W, strain abp1, stronger effect = lower value",0.988
same,normalized growth,"locus YDL005C, strain med2, stronger effect = lower value",0.992
same,normalized growth,"locus YDL040C, strain nat1, stronger effect = lower value",0.992
same,normalized growth,"locus YDR001C, strain nth1, stronger effect = lower value",0.99
same,normalized growth,"locus YDR069C, strain doa4, stronger effect = lower value",1.01
same,normalized growth,"locus YDR137W, strain rgp1, stronger effect = lower value",1.01
same,normalized growth,"locus YDR159W, strain sac3, stronger effect = lower value",1.1
same,normalized growth,"locus YDR195W, strain ref2",0.997
same,normalized growth,"locus YDR297W, strain sur2, stronger effect = lower value",0.99
same,normalized growth,"locus YDR334W, strain swr1, stronger effect = lower value",1.01
same,normalized growth,"locus YDR335W, strain msn5, stronger effect = lower value",1
same,normalized growth,"locus YDR392W, strain spt3, stronger effect = lower value",1.11
same,normalized growth,"locus YEL003W, strain gim4, stronger effect = lower value",1
same,normalized growth,"locus YEL037C, strain rad23, stronger effect = lower value",1.02
same,normalized growth,"locus YEL061C, strain CIN8 (second series), stronger effect = lower value",0.998
same,normalized growth,"locus YER015W, strain faa2, stronger effect = lower value",0.995
same,normalized growth,"locus YER016W, strain bim1, stronger effect = lower value",0.991
same,normalized growth,"locus YER111C, strain swi4, stronger effect = lower value",0.996
same,normalized growth,"locus YER155C, strain BEM2 (second series), stronger effect = lower value",1.01
same,normalized growth,"locus YFR010W, strain ubp6, stronger effect = lower value",1.01
same,normalized growth,"locus YGL167C, strain pmr1, stronger effect = lower value",1
same,normalized growth,"locus YGL173C, strain kem1, stronger effect = lower value",0.998
same,normalized growth,"locus YGL227W, strain vid30, stronger effect = lower value",0.983
same,normalized growth,"locus YGL240W, strain doc1, stronger effect = lower value",1.03
same,normalized growth,"locus YGL253W, strain hxk2, stronger effect = lower value",0.983
same,normalized growth,"locus YHR013C, strain ard1, stronger effect = lower value",0.987
same,normalized growth,"locus YHR027C, strain rpn1, stronger effect = lower value",0.986
same,normalized growth,[1],1.02
same,normalized growth,[2],1.01
same,normalized growth,"locus YHR142W, strain chs7, stronger effect = lower value",0.983
same,normalized growth,"locus YJL092W, strain hpr5, stronger effect = lower value",1
same,normalized growth,"locus YJL095W, strain BCK1 (second series), stronger effect = lower value",0.992
same,normalized growth,[3],1.01
same,normalized growth,"locus YJL115W, strain asf1, stronger effect = lower value",0.989
same,normalized growth,"locus YJL129C, strain trk1, stronger effect = lower value",0.961
same,normalized growth,"locus YJL154C, strain vps35, stronger effect = lower value",0.995
same,normalized growth,"locus YJL164C, strain tpk1, stronger effect = lower value",0.989
same,normalized growth,"locus YJL166W, strain qcr8, stronger effect = lower value",0.991
same,normalized growth,"locus YJL187C, strain SWE1, stronger effect = lower value",1
same,normalized growth,[4],0.975
same,normalized growth,"locus YKL160W, strain elf1, stronger effect = lower value",0.996
same,normalized growth,"locus YKR026C, strain gcn3, stronger effect = lower value",1
same,normalized growth,"locus YKR091W, strain srl3, stronger effect = lower value",0.989
same,normalized growth,"locus YLL001W, strain dnm1, stronger effect = lower value",0.976
same,normalized growth,"locus YLL026W, stronger effect = lower value",0.995
same,normalized growth,"locus YLL041C, strain sdh2, stronger effect = lower value",0.996
same,normalized growth,"locus YLR027C, strain aat2, stronger effect = lower value",1.03
same,normalized growth,[5],0.971
same,normalized growth,"locus YLR221C, strain rsa3, stronger effect = lower value",0.965
same,normalized growth,"locus YLR258W, strain gsy2, stronger effect = lower value",0.992
same,normalized growth,"locus YLR262C, strain YPT6 (second series), stronger effect = lower value",1.01
same,normalized growth,"locus YLR320W, strain mms22, stronger effect = lower value",0.992
same,normalized growth,"locus YLR342W, strain FKS1, stronger effect = lower value",0.993
same,normalized growth,"locus YLR357W, strain rsc2, stronger effect = lower value",1.12
same,normalized growth,"locus YLR370C, strain arc18, stronger effect = lower value",0.995
same,normalized growth,"locus YLR384C, strain iki3, stronger effect = lower value",0.994
same,normalized growth,"locus YML120C, strain ndi1, stronger effect = lower value",0.99
same,normalized growth,"locus YMR058W, strain fet3, stronger effect = lower value",1.05
same,normalized growth,"locus YMR125W, strain sto1, stronger effect = lower value",0.984
same,normalized growth,"locus YMR129W, stronger effect = lower value",0.99
same,normalized growth,"locus YMR205C, strain PFK2, stronger effect = lower value",0.982
same,normalized growth,"locus YMR231W, strain pep5, stronger effect = lower value",1
same,normalized growth,"locus YNL071W, strain lat1, stronger effect = lower value",0.992
same,normalized growth,[6],0.943
same,normalized growth,"locus YNL209W, strain ssb2, stronger effect = lower value",0.991
same,normalized growth,"locus YNL248C, strain rpa49, stronger effect = lower value",1.16 [resistant] (active)
same,normalized growth,"locus YNL322C, strain KRE1 (second series), stronger effect = lower value",0.982
same,normalized growth,"locus YNR049C, strain mso1, stronger effect = lower value",1.02
same,normalized growth,"locus YOR001W, strain rrp6, stronger effect = lower value",1.03
same,normalized growth,"locus YOR070C, strain gyp1, stronger effect = lower value",0.986
same,normalized growth,"locus YOR080W, strain dia2, stronger effect = lower value",1
same,normalized growth,"locus YOR083W, strain WHI5, stronger effect = lower value",0.977
same,normalized growth,"locus YOR106W, strain vam3, stronger effect = lower value",0.969
same,normalized growth,[7],1
same,normalized growth,"locus YOR265W, strain rbl2, stronger effect = lower value",1.01
same,normalized growth,"locus YOR270C, strain vph1, stronger effect = lower value",1.12
same,normalized growth,"locus YOR290C, strain snf2, stronger effect = lower value",1.08
same,normalized growth,"locus YPL051W, strain arl3, stronger effect = lower value",1.02
same,normalized growth,"locus YPL078C, strain atp4, stronger effect = lower value",0.996
same,normalized growth,"locus YPL106C, strain sse1, stronger effect = lower value",1
same,normalized growth,"locus YPL240C, strain hsp82, stronger effect = lower value",1
same,normalized growth,[8],1.01
CC(C)=CCC/C(C)=C/CC/C(C)=C/CC/C(C)=C/CO,normalized growth,[1],1.06
same,normalized growth,[2],1.05
same,normalized growth,[3],1.04
same,normalized growth,[4],0.944
same,normalized growth,[5],0.975
same,normalized growth,[6],0.932
same,normalized growth,[7],0.998
same,normalized growth,[8],1.08

# From PubChem BioAssay AID1159580 (chemical genetic matrix, 2015)
